Giardia kill: Small Molecules that selectively kill Giardia lamblia: qHTS; Giardia lamblia trophozoite viability; activity change, % at 7.66 µM, hits read low; hit rate 0.15% among 340,000; AID 540267, 2011; in the data active = activity change below about -80%; inconclusive = between about -30% and that limit;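 also: parasites exposed to compound for two days anaerobically before the ATP read; % is scaled to controls: 0 for no effect and ±100 for the full control effect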
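Trophozoite viability was measured as ATP-dependent luminescence, read 15-30 min after reagent addition. Before that, parasites at 100 cells/well were exposed to compounds for 48 h, anaerobically, at 37 deg C.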
MCF10A rerep: A quantitative high throughput screen for small molecules that induce DNA re-replication in MCF 10a normal breast cells | AID 624296, 2012 | hit rate 2.9% among 350,000 | MCF 10A DNA re-replication, Hoechst nuclear intensity, 48 h | Potency, µM (top dose mostly 46.1 µM), for the others: at the top dose activity, positive = re-replication, hits mostly activators; also: potency is read from the fitted curve at half-maximal effect; % of control where 0% means no effect; nearly all actives have a fitted effect of over 50% in size
KB-V1 cytotox: qHTS assay for MDR1-selective chemotherapeutics: Primary screen using the drug-selected MDR subline cells KB-V1; KB-V1 MDR cells viability, CellTiter-Glo, 72 h; Potency, µM (top dose mostly 46.1 µM), most hits filed as cytotoxic; hit rate 3.4% among 400,000; also: potency is read from the fitted curve at half-maximal effect; % is scaled to controls: 0 for no effect and ±100 for the full control effect; nearly all actives have a fitted effect of over 60% in size
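KB-V1 cells (P-gp-expressing MDR subline of KB-3-1) in phenol-red-free DMEM with 10% FBS were exposed to library compounds over a concentration series for 72 h at 37 degrees C. Viability read by CellTiter-Glo luminescence; concentration-effect curves fitted after normalization.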
KB-3-1 cytotox: qHTS assay for MDR1-selective chemotherapeutics: Primary screen using the parental adenocarcinoma cell KB-3-1 | Potency, µM (series often up to 46.1 µM), most hits filed as cytotoxic | AID 1347075, 2019 | hit rate 1.4% among 400,000 | KB-3-1 viability, CellTiter-Glo ATP luminescence, 72 h; also: potency is read from the fitted curve at half-maximal effect; % is scaled to controls: 0 for no effect and ±100 for the full control effect; nearly all actives have a fitted effect of over 60% in size
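Cells are dispensed, compounds pinned in, plates held at 37 °C for 72 h, then CellTiter-Glo is added and luminescence read after 10 minutes. Cell line: parental KB-3-1 in phenol-red-free DMEM, 10% FBS.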
ASM inhibitor: Inhibitors of Secretory Acid Sphingomyelinase (S-ASM): qHTS | Sphingomyelin phosphodiesterase (Homo sapiens), P17405 | placental ASM, HMU-PC fluorogenic substrate, 60 min | Potency, µM (doses to about 57.5 µM), without a hit: at the top dose activity change, negative = inhibition, hits mostly inhibitors | hit rate 0.006% among 340,000; also: potency is read from the fitted curve at half-maximal effect
Target sequence (P17405 47-631 limits assumed): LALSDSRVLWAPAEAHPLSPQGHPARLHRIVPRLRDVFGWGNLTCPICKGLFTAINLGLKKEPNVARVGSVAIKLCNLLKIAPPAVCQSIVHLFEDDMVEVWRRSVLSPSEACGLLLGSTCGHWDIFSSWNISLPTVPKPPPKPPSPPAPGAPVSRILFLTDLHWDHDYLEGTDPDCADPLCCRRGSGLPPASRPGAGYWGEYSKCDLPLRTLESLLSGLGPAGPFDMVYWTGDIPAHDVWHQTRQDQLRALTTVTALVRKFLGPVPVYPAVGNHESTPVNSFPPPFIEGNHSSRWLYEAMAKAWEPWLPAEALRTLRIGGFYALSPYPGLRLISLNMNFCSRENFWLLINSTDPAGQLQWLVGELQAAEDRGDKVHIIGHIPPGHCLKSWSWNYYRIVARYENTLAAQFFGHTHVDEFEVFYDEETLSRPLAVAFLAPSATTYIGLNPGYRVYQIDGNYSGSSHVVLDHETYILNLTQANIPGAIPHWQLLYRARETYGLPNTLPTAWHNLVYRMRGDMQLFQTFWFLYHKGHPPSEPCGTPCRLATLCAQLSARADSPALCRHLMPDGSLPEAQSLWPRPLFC
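Human placenta-derived ASM preincubated with compound 10 min at room temperature, then reacted with 9 uM (final) fluorogenic HMU-PC substrate for 60 min at 37 C. Stop solution raises pH to 10; fluorescence read at Ex 386/Em 447 nm.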
SW480 rereplic: A quantitative high throughput screen for small molecules that induce DNA re-replication in SW480 colon adenocarcinoma cells; Potency, µM (titrated, usually from 46.1 µM), inactives show top-dose re-replication activation, actives largely listed as activators; hit rate 1.8% among 340,000; SW480 DNA re-replication, Hoechst DNA content imaging, 48 h; also: potency is read from the fitted curve at half-maximal effect; % of control where 0% means no effect; nearly all actives have a fitted effect of over 55% in size
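Readout is total intensity of Hoechst-stained nuclei, excited at 405 nm and collected at 500-530 nm. Compound treatment lasted 48 hr at 37 C in 5% CO2 before staining.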
Active calls of the source: *. Rows were chosen to be rich in hits. Some 6.9% of all compounds tested hit in one or more screens of this group. Unless noted, calls follow the shape of the dose curve; as a rule, active = well fitted curve in the direction sought with a large enough effect; inconclusive = small, poorly fitted or top-dose-only effect, or another doubt; inactive = no such curve, though single readings can be large; an effect the other way counts as inactive or inconclusive.

Results for CCOC(=O)c1c2c(n(-c3ccc(OC)cc3)c1C)C(=O)C(=O)c1ccccc1-2 ?
Giardia kill: -21.4; MCF10A rerep: 3.26µM*; KB-V1 cytotox: inconclusive; KB-3-1 cytotox: inconclusive; ASM inhibitor: inconclusive; SW480 rereplic: 5.8µM*

Results for COc1cccc(CN(C)C(=O)c2[nH]c(C)c(C(C)=O)c2C)c1OC ?
Giardia kill: -9.7; MCF10A rerep: 7.4%; KB-V1 cytotox: 18.4µM*; KB-3-1 cytotox: 7.31µM*; ASM inhibitor: -1.6%; SW480 rereplic: -1.3%

How did N/C(=N\OC(=O)c1ccccc1Cl)c1cccc([N+](=O)[O-])c1 do in these assays?
Giardia kill: 22.8; MCF10A rerep: 0.0%; KB-V1 cytotox: inactive; KB-3-1 cytotox: inactive; ASM inhibitor: -3.4%; SW480 rereplic: 3.9%

How did COc1cccc(CNC(=O)c2cc(=O)[nH]c3ccc(S(=O)(=O)N4CCCC4)cc23)c1 do in these assays?
KB-V1 cytotox: inactive; KB-3-1 cytotox: inactive

What do the screens show for `CCCCCn1cnc2sc(CC)cc2c1=O`?
Giardia kill: 4.3; MCF10A rerep: 2.9%; KB-V1 cytotox: 14.6µM*; KB-3-1 cytotox: inactive; ASM inhibitor: -3.5%; SW480 rereplic: 0.0%

How did O=C(N/N=C/c1ccc2c(c1)OCO2)c1cc(-c2ccccc2)nc2ccccc12 do in these assays?
Giardia kill: 14.0; MCF10A rerep: inconclusive; KB-V1 cytotox: inactive; KB-3-1 cytotox: inconclusive; ASM inhibitor: -15.2%; SW480 rereplic: 9.9%

Results for CCC(=O)N1CCN(c2ccc(NC(=O)c3ccc([N+](=O)[O-])o3)cc2Cl)CC1 ?
Giardia kill: -92.2*; MCF10A rerep: inconclusive; KB-V1 cytotox: inactive; KB-3-1 cytotox: inconclusive; ASM inhibitor: -5.8%; SW480 rereplic: 2.3%

How did COc1cccc(CN2C(=O)[C@H]3Cc4c([nH]c5ccccc45)C(C)(C)N3C2=O)c1 do in these assays?
Giardia kill: -18.3; MCF10A rerep: inconclusive; KB-V1 cytotox: 16.4µM*; KB-3-1 cytotox: inactive; ASM inhibitor: -4.4%; SW480 rereplic: 0.5%

How did Cc1cccc(C(=O)NC(C(=O)Nc2ccccc2N2CCOCC2)C(C)C)c1 (configuration not stated) do in these assays?
Giardia kill: -19.7; MCF10A rerep: -2.1%; KB-V1 cytotox: inactive; KB-3-1 cytotox: inactive; ASM inhibitor: -1.9%; SW480 rereplic: 16.0%

Results for Cc1ccc(C)c(S(=O)(=O)N2CCCC2CNC(=O)C(=O)NCc2ccccc2C)c1 (configuration not stated) ?
Giardia kill: -7.2; MCF10A rerep: -6.5%; KB-V1 cytotox: inactive; KB-3-1 cytotox: inactive; ASM inhibitor: 2.3%; SW480 rereplic: 3.66µM*

Results for C1=Nc2ccccc2/C1=C/c1ccccc1 ?
KB-V1 cytotox: inactive; KB-3-1 cytotox: inconclusive

Results for COc1cc2c3nnc(-c4ccc(F)cc4)c-3cn(Cc3cccc(C)c3)c2cc1OC ?
Giardia kill: 1.1; MCF10A rerep: inconclusive; KB-V1 cytotox: inactive; KB-3-1 cytotox: inconclusive; ASM inhibitor: 93.4%; SW480 rereplic: 20.6µM*

How did Cc1onc(-c2ccccc2Cl)c1C(=O)Nc1ccc(F)c(F)c1 do in these assays?
Giardia kill: -1.6; MCF10A rerep: 4.6%; KB-V1 cytotox: inactive; KB-3-1 cytotox: inactive; ASM inhibitor: 0.9%; SW480 rereplic: -26.9%

How did Cc1cc(N2CCOCC2)ccc1/C=C1\NC(=O)N(Cc2ccccc2F)C1=O do in these assays?
Giardia kill: -0.1; MCF10A rerep: 5.17µM*; KB-V1 cytotox: inconclusive; KB-3-1 cytotox: inactive; ASM inhibitor: 44.1%; SW480 rereplic: 7.3%

Results for COC(=O)c1ccc(N2CCN(C)CC2)c(NC(=O)c2cc3ccccc3o2)c1 ?
Giardia kill: -1.8; MCF10A rerep: 1.4%; KB-V1 cytotox: 3.26µM*; KB-3-1 cytotox: inactive; ASM inhibitor: -2.5%; SW480 rereplic: -4.2%

How did CN(c1ccc(/C=C/c2ccccc2)cc1)P1(=O)NCCCO1 (configuration not stated) do in these assays?
KB-V1 cytotox: inactive; KB-3-1 cytotox: inactive

Results for Cc1ccccc1OCC(=O)Nc1ccccc1NC(=O)c1ccco1 ?
Giardia kill: -5.9; MCF10A rerep: 12.5%; KB-V1 cytotox: inactive; KB-3-1 cytotox: inactive; ASM inhibitor: -1.2%; SW480 rereplic: 1.5%

How did Cc1ccc(NC(=O)c2ccc(N3CCOCC3)c([N+](=O)[O-])c2)cc1S(=O)(=O)N1CCOCC1 do in these assays?
Giardia kill: -4.7; MCF10A rerep: 0.9%; KB-V1 cytotox: inconclusive; KB-3-1 cytotox: 20.6µM*; ASM inhibitor: -18.7%; SW480 rereplic: -9.5%

Results for CCN(CC)CCn1c(NS(=O)(=O)c2ccc(C)cc2)nc2ccccc21 ?
Giardia kill: -1.0; MCF10A rerep: 6.8%; KB-V1 cytotox: 20.6µM*; KB-3-1 cytotox: inactive; ASM inhibitor: 6.4%; SW480 rereplic: -5.7%

Results for Cc1cccc(N2CCN(C(=O)CCN3C(=S)NC(C)(C)CC3C)CC2)c1C (configuration not stated) ?
Giardia kill: 5.3; MCF10A rerep: 13.7%; KB-V1 cytotox: 4.11µM*; KB-3-1 cytotox: inactive; ASM inhibitor: 2.1%; SW480 rereplic: -5.8%

How did O=C(CSc1nnc(Cn2nnc(-c3ccccc3)n2)n1-c1ccccc1)Nc1ccc(F)cc1 do in these assays?
Giardia kill: 0.4; MCF10A rerep: -0.1%; KB-V1 cytotox: inactive; KB-3-1 cytotox: inactive; ASM inhibitor: 0.1%; SW480 rereplic: -4.4%

How did Cc1ccc(C2CC(c3ccccc3)=NN2c2ccccc2)o1 (configuration not stated) do in these assays?
Giardia kill: -13.3; MCF10A rerep: 18.4µM*; KB-V1 cytotox: inactive; KB-3-1 cytotox: inactive; ASM inhibitor: inactive; SW480 rereplic: 14.6µM*

What do the screens show for `CCCc1cc(-c2nc(N)ncc2-c2csc(C)n2)c(O)cc1OC`?
Giardia kill: 12.5; MCF10A rerep: 11.7%; KB-V1 cytotox: inactive; KB-3-1 cytotox: inactive; ASM inhibitor: -2.7%; SW480 rereplic: -51.3%

How did COC(=O)c1c(NC(=O)CN(c2ccccc2)S(C)(=O)=O)sc2c1CCCC2 do in these assays?
Giardia kill: -5.6; MCF10A rerep: 0.6%; KB-V1 cytotox: 10.3µM*; KB-3-1 cytotox: inactive; ASM inhibitor: -14.4%; SW480 rereplic: -4.3%

How did N#Cc1ccc(OC(=O)c2cc(-c3ccc(Cl)cc3)on2)cc1 do in these assays?
KB-V1 cytotox: inactive; KB-3-1 cytotox: inactive

Screens: PubChem BioAssay, National Center for Advancing Translational Sciences (NCATS)
